Test results as given in PubChem BioAssay AID652054 (National Center for Advancing Translational Sciences (NCATS), 2013).
In all, about 360,000 compounds went through this assay and about 9,100 (2.5%) were called active. Another 4% or so got no clear call; they are omitted. The sample as a whole holds a higher share of actives than the screen did. A number with no mark means an inactive call. Rule as the data show it: active = max response below about -50%; inconclusive = no clear call, values can overlap the other calls; inactive = above that.
% is scaled to controls: 0 for no effect and ±100 for the full control effect.

What follows are molecules tested against D(3) dopamine receptor (Homo sapiens) (UniProt P35462) (assay: qHTS of D3 Dopamine Receptor Antagonist: qHTS). Settings: D3R cells, DiscoveRx beta-arrestin luminescence, antagonist mode; active compounds read low.
Sequence of D(3) dopamine receptor (Homo sapiens) (P35462 whole entry, looked up): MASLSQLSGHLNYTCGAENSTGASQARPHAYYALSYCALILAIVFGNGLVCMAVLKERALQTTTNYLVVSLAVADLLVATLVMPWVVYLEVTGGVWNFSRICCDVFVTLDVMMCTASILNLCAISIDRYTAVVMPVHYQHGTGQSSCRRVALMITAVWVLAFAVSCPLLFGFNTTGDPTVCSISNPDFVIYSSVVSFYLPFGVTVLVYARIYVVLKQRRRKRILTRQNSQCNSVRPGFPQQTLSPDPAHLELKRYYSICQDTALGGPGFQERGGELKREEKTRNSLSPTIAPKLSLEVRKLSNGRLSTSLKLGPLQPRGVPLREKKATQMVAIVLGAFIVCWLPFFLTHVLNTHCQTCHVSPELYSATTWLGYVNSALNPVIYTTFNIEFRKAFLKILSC
Method in brief: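 Cells plated overnight at 1500 cells/well, then exposed to library compounds with dopamine controls for 90 minutes at 37 degrees C. DiscoveRx reagent added for 30–60 minutes at room temperature; luminescence read, quantitative HTS format.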
Work on `COc1cccc(C(NC(C)=O)c2nc(-c3ccccc3OC)cs2)c1` (configuration not stated) yielded a max response, negative = inhibition of 0%. With `CC(NS(=O)(=O)c1ccc(Cl)cc1)C(=O)Nc1ccc2c(c1)OCCO2` (configuration not stated) the max response, negative = inhibition was -3.02%. `Cc1cc(C)c(S(=O)(=O)NN=C2c3ccccc3[C@H]3Cc4csc[n+]4[C@@H]23)c(C)c1` was tested, and the max response, negative = inhibition was 8.56%. `COc1ccc([C@H]2N[C@]3(CCCN(Cc4ccco4)C3=O)[C@H]3C(=O)N(C)C(=O)[C@@H]23)cc1` was tested, and the max response, negative = inhibition was -22%. Work on `C[C@@H]1CN([C@H](C)CO)C(=O)CCCn2nncc2CO[C@@H]1CN(C)C(=O)OCc1ccccc1` yielded a max response, negative = inhibition of -23.6%. For `CCOC(=O)[C@]12CCCC=C1N(Cc1ccc3c(c1)OCO3)C(=O)[C@H](CC(=O)N1CCN(C(=O)c3ccco3)CC1)C2`, the max response, negative = inhibition was -0.946%. For `CCN1CCN(c2ccc([N+](=O)[O-])cc2C(=O)c2ccc(Cl)cc2)CC1`, the max response, negative = inhibition was -55.6% (active). In the case of `O=C(Cc1ccc(-n2c(=O)[nH]c3ccccc3c2=O)cc1)N1CCN(c2cccc(Cl)c2)CC1`, the max response, negative = inhibition is reported as 36.6%. For `O=C(C1CC(=O)N(C2CCCC2)C1)N1CCN(c2cccc(C(F)(F)F)c2)CC1` (configuration not stated), the max response, negative = inhibition was -17.8%. `COc1ccc(C(CNC(=O)c2ccc(NS(=O)(=O)c3ccc(F)c(C)c3)cc2)N(C)C)cc1` (configuration not stated) showed a max response, negative = inhibition of -15.4%. `COC(=O)[C@]12CCCCC=C1N(Cc1cccc3ccccc13)C(=O)[C@H](CC(=O)N1CCOCC1)C2` showed a max response, negative = inhibition of -10.3%. With `Cc1ccc(CC2CC(=O)N(c3ccc4c(c3)OCCO4)C2=O)cc1` (configuration not stated) the max response, negative = inhibition was 23.1%. `CC1CCCCN1S(=O)(=O)c1ccc(C(=O)Nc2nnc(-c3cccs3)o2)cc1` (configuration not stated) was tested, and the max response, negative = inhibition was -63.3% (active). Work on `CC(C)C1CC2=C(C(=O)OC(C)(C)O2)C(c2ccc(F)cc2)O1` (configuration not stated) yielded a max response, negative = inhibition of -3.03%. `O=C(Nc1ccc(F)cc1)C(CCc1ccccc1)N1CCN(CC(=O)N2CCCC2)CC1` (configuration not stated) showed a max response, negative = inhibition of -21.4%. With `COC(=O)C1(C(=O)OC)C/C=C\CN(S(=O)(=O)c2ccccc2[N+](=O)[O-])CCC1` the max response, negative = inhibition was 25.7%. For `COC(=O)C[C@H]1C=C[C@@H](NS(=O)(=O)c2ccc(C)cc2)[C@@H](CO)O1`, the max response, negative = inhibition was 14.9%. `COc1ccc(NC(=O)CN2C(=O)NC(C)(c3ccccc3)C2=O)cn1` (configuration not stated) gave a max response, negative = inhibition of 28.1%. `N#Cc1cccc(NC(=O)COC(=O)c2ccccc2C(=O)c2ccc(Cl)c([N+](=O)[O-])c2)c1` was tested, and the max response, negative = inhibition was -50.7% (active). `CCOC(=O)C(=Cc1ccccc1)C(=O)c1ccccc1` was tested, and the max response, negative = inhibition was -59.2% (active). With `COc1cccc(-c2cc(NC(C)=O)c3ncc(-c4cccc(C(C)=O)c4)n3c2)c1` the max response, negative = inhibition was 4.06%. `O=C(CN1CCN(C(=O)c2ccco2)CC1)Nc1ccc2c(c1)OCO2` was tested, and the max response, negative = inhibition was -5.37%. `CC1CCN(CC(O)COc2ccc(C(=O)c3ccccc3)cc2)CC1` (configuration not stated) gave a max response, negative = inhibition of 0%. In the case of `COc1ccc(Cl)cc1NC(=O)NCC1CCN(Cc2ccccc2F)CC1`, the max response, negative = inhibition is reported as -85.7% (active). `CC(C)CN1CCC1(C)C(=O)Nc1ccc(OC(F)F)cc1` (configuration not stated) was tested, and the max response, negative = inhibition was 12.7%. Work on `Cc1cccc(OCC(O)CN2CCN(S(=O)(=O)c3ccc(C)cc3C)CC2)c1` (configuration not stated) yielded a max response, negative = inhibition of -9.79%. With `CCc1nc2ccc(C(=O)N3CCC(O)(Cc4ccccc4)CC3)cn2c1N(C)C(=O)Cc1ccccc1` the max response, negative = inhibition was -22.4%. `CCOC(=O)c1cc(-c2sc(NC(=O)c3ccccc3)nc2C)n(CCO)n1` showed a max response, negative = inhibition of -12.9%. `COc1ccc(C(=O)N2CCC(C(=O)Nc3ccc(C)cc3)CC2)cc1` showed a max response, negative = inhibition of 9.09%. For `CCN(CC)CCN(C(=O)c1ccc2c(c1)CCCC2)c1nc2c(OC)cccc2s1`, the max response, negative = inhibition was -103% (active). With `CCCCNC(=O)C[C@@H]1C[C@@]2(C(=O)OCC)CCC=C2N(Cc2cccc3ccccc23)C1=O` the max response, negative = inhibition was 0%. Work on `CC(CCc1ccccc1)NC(=O)c1ccc(Br)o1` (configuration not stated) yielded a max response, negative = inhibition of -10.2%. For `Cc1cccc(C)c1OCCN1CCOCC1`, the max response, negative = inhibition was 21.2%. For `O=c1[nH]c2ccccc2n1C1CCN(CCOc2ccccc2)CC1`, the max response, negative = inhibition was -110% (active). `COCCCNC(=O)c1ccc(-c2c(C)noc2C)c2ccoc12` gave a max response, negative = inhibition of 0%. Work on `C[C@H](NC(=O)CC[C@H]1O[C@@H](n2ccc(=O)[nH]c2=O)[C@H](O)[C@@H]1O)c1cccc2ccccc12` yielded a max response, negative = inhibition of -12.4%. `COC(=O)c1ccc2nc(C3CCCCC3)c(Cc3cccc(F)c3)n2c1` showed a max response, negative = inhibition of 10.5%. `COc1ccc(C(=O)OCC(=O)Nc2cc(C)on2)cc1F` showed a max response, negative = inhibition of 9.93%. `CCCCCc1c(-c2ccc(OC)c(OC)c2)ncn1CCc1ccccc1OC` gave a max response, negative = inhibition of -3.21%. `Nc1[nH]c(C(=O)c2ccccc2)c(-c2ccncc2)c1C(=O)NCc1cccc2ccccc12` gave a max response, negative = inhibition of -9.51%. `N=c1c2c3c(sc2ncn1CCCN1CCOCC1)CCCCC3` was tested, and the max response, negative = inhibition was 8.56%. `CC1(C(=O)Nc2cccc(Oc3ccccc3)c2)CCN1Cc1ccccc1Cl` (configuration not stated) was tested, and the max response, negative = inhibition was 11.7%.
